The values that follow come from PubChem BioAssay (Tox21).

The structures appear in SMILES notation. Inconclusive results are not listed. Where a call stands in place of a potency, no number is given. A number with no mark means an inactive call. The source made the active and inactive calls. Unless noted, calls follow the shape of the full dose curve.

Test system in the first assay: not listed separately
Briefly: qHTS assay to identify small molecule antagonists of the thyroid receptor (TR) signaling pathway (AID 743065; active = well fitted inhibition curve with a large enough effect in the repeat runs; also: nearly all actives have a fitted effect of over 55% in size). The note with it: GH3.TRE-Luc, T3-stimulated luciferase inhibition, 23.5 h; series mostly up to 70.3 µM. A digest of the protocol:
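GH3.TRE-Luc rat pituitary cells carrying two TR response elements driving luciferase were plated for 4 h, given compound plus 1 nM T3 (final), and incubated 23.5 h at 37 C. ONE-Glo luminescence measured reporter inhibition; CellTiter-Fluor fluorescence tracked cytotoxicity.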
For orientation: Quantitative high-throughput screening tests each substance at several concentrations.
Take `O=c1c(O)c(O)c1=O`: the Potency result was “inactive”.

Consider `CN(C)c1ccncc1`, for which the Potency entry is “inactive”.

Turning to `CCC(C)SSC(C)CC` (configuration not stated), the Potency entry was “inactive”.

With `CCOCCOCCOC(C)=O`, the Potency result is “inactive”.

For the compound `CN(C)CCc1c[nH]c2ccc(CS(=O)(=O)N3CCCC3)cc12`, the Potency entry is “inactive”.

`CC(C)(O)c1ccc(C(C)(C)O)cc1`: the Potency entry is “inactive”.

As for `CCCCOCCCC`, the Potency entry was “inactive”.

With `C=CCOC(=O)CCCCCCCC`, the Potency result was “inactive”.

For the compound `CCCCCCC(=O)c1ccccc1`, the Potency result was “inactive”.

As for `C/C(Cl)=C/CCl`, the Potency result is “inactive”.

As to `CC(=O)OC1CCC(C(C)(C)C)CC1` (configuration not stated), the Potency result is “inactive”.

As to `CCOC(=O)c1ccc(N(C)C)cc1`, the Potency entry is “inactive”.

For `Cc1cc(C)c(C)c(C)c1`, the Potency entry is “inactive”.

`C[C@@H]1CC[C@@]2(OC1)O[C@H]1C[C@H]3[C@@H]4CC[C@H]5C[C@@H](O)CC[C@]5(C)[C@H]4CC(=O)[C@]3(C)[C@H]1[C@@H]2C`: the Potency result is “inactive”.

Turning to `CCCCCC(CC)OC(=O)CCCOc1ccc(Cl)cc1Cl` (configuration not stated), the Potency result was “inactive”.

Consider `COc1ccc2cc(CCC(C)=O)ccc2c1`, for which the Potency result is “inactive”.

For `CC(=O)Nc1ccc(S(=O)(=O)Nc2cc(C)on2)cc1`, the Potency entry was “inactive”.

For the compound `CCCCCCCCCCCCCCCCN(C)C`, the activity, negative = inhibition was 0.216% [at 8.44 µM].

Take `C/C=C/C(=O)CCCC`: the Potency result is “inactive”.

As for `N=C(N)N1CCc2ccccc2C1`, the Potency result was “inactive”.

In the case of `CCN(CC)CC`, the Potency entry is “inactive”.

For the compound `Cc1ccc2cccnc2c1`, the Potency result was “inactive”.

For `C=CC(=O)OCCOCCOCC`, the Potency result is “inactive”.

In the case of `c1coc(Cn2cccc2)c1`, the Potency result was “inactive”.

As for `Cc1nnc(C(=O)NC(C)(C)c2nc(C(=O)NCc3ccc(F)cc3)c(O)c(=O)n2C)o1`, the Potency entry was “inactive”.

With `O=C(O)/C=C(\CC(=O)O)C(=O)O`, the Potency entry was “inactive”.

Turning to `CC(C)(C)C(=O)NCCCC(=O)O`, the Potency entry is “inactive”.

With `Cc1cc(N)no1`, the Potency entry was “inactive”.

On to `Cc1ccc(Br)cc1`, for which the Potency entry was “inactive”.

Take `COC(=O)N/N=C/c1c[n+]([O-])c2ccccc2[n+]1[O-]`: the Potency result is “inactive”.

As to `COc1cc(OC)cc(OC)c1`, the Potency entry was “inactive”.

With `Cc1ccc(O)c(C(=O)c2ccccc2)c1`, the Potency entry was “inactive”.

Consider `CC(CN1CC(=O)NC(=O)C1)N1CC(=O)NC(=O)C1` (configuration not stated), for which the Potency entry is “inactive”.

Turning to `Cc1ccc(NC(N)=O)cc1`, the Potency result is “inactive”.

In a further assay the test system is thyroid hormone receptor (rat, GH3 cells). Briefly: qHTS assay to identify small molecule agonists of the thyroid receptor (TR) signaling pathway (AID 743066). The settings on record: GH3.TRE-Luc cells, TR agonist luciferase, 24 h; series mostly up to 83.9 µM.
As for `O=c1c(O)c(O)c1=O`, the Potency entry was “inactive”.

On to `CN(C)c1ccncc1`, for which the Potency entry is “inactive”.

Regarding `CCC(C)SSC(C)CC` (configuration not stated), the Potency result was “inactive”.

Regarding `CCOCCOCCOC(C)=O`, the Potency entry is “inactive”.

As to `CN(C)CCc1c[nH]c2ccc(CS(=O)(=O)N3CCCC3)cc12`, the Potency entry was “inactive”.

With `CC(C)(O)c1ccc(C(C)(C)O)cc1`, the Potency result was “inactive”.

As for `CCCCOCCCC`, the Potency entry is “inactive”.

Turning to `C=CCOC(=O)CCCCCCCC`, the Potency entry is “inactive”.

Take `CCCCCCC(=O)c1ccccc1`: the Potency result was “inactive”.

Regarding `C/C(Cl)=C/CCl`, the Potency entry is “inactive”.

Consider `CC(=O)OC1CCC(C(C)(C)C)CC1` (configuration not stated), for which the Potency result was “inactive”.

Consider `CCOC(=O)c1ccc(N(C)C)cc1`, for which the Potency entry is “inactive”.

`Cc1cc(C)c(C)c(C)c1`: the Potency entry is “inactive”.

As to `C[C@@H]1CC[C@@]2(OC1)O[C@H]1C[C@H]3[C@@H]4CC[C@H]5C[C@@H](O)CC[C@]5(C)[C@H]4CC(=O)[C@]3(C)[C@H]1[C@@H]2C`, the Potency entry was “inactive”.

Take `CCCCCC(CC)OC(=O)CCCOc1ccc(Cl)cc1Cl` (configuration not stated): the Potency entry was “inactive”.

Turning to `COc1ccc2cc(CCC(C)=O)ccc2c1`, the Potency result was “inactive”.

`CC(=O)Nc1ccc(S(=O)(=O)Nc2cc(C)on2)cc1`: the Potency entry is “inactive”.

Consider `CCCCCCCCCCCCCCCCN(C)C`, for which the activation was 0.259% [at 8.08 µM].

On to `C/C=C/C(=O)CCCC`, for which the Potency entry is “inactive”.

`N=C(N)N1CCc2ccccc2C1`: the Potency entry was “inactive”.

In the case of `CCN(CC)CC`, the Potency result was “inactive”.

In the case of `Cc1ccc2cccnc2c1`, the Potency result is “inactive”.

For `C=CC(=O)OCCOCCOCC`, the Potency entry was “inactive”.

Take `c1coc(Cn2cccc2)c1`: the Potency entry is “inactive”.

Consider `Cc1nnc(C(=O)NC(C)(C)c2nc(C(=O)NCc3ccc(F)cc3)c(O)c(=O)n2C)o1`, for which the Potency entry was “inactive”.

Take `O=C(O)/C=C(\CC(=O)O)C(=O)O`: the Potency entry is “inactive”.

On to `CC(C)(C)C(=O)NCCCC(=O)O`, for which the Potency entry was “inactive”.

Take `Cc1cc(N)no1`: the Potency entry was “inactive”.

For the compound `Cc1ccc(Br)cc1`, the Potency result was “inactive”.

On to `COC(=O)N/N=C/c1c[n+]([O-])c2ccccc2[n+]1[O-]`, for which the Potency result is “inactive”.

Take `COc1cc(OC)cc(OC)c1`: the Potency entry was “inactive”.

For the compound `Cc1ccc(O)c(C(=O)c2ccccc2)c1`, the Potency entry was “inactive”.

Regarding `CC(CN1CC(=O)NC(=O)C1)N1CC(=O)NC(=O)C1` (configuration not stated), the Potency entry was “inactive”.

With `Cc1ccc(NC(N)=O)cc1`, the Potency result is “inactive”.

Test system in another assay: not listed separately
Briefly: qHTS assay to identify small molecule antagonists of the estrogen receptor alpha (ER-alpha) signaling pathway - cell viability counter screen (AID 743074).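 Also: HEK293 cells carrying ER-alpha-UAS-bla reporter stimulated with 17beta-estradiol; nearly all actives have a fitted effect of over 45% in size.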 The settings on record: ERalpha-bla HEK293 viability, CellTiter-Glo luminescence, 18 h; series mostly up to 69.4 µM.
On to `O=c1c(O)c(O)c1=O`, for which the Potency result was “inactive”.

Take `CN(C)c1ccncc1`: the Potency result was “inactive”.

For `CCC(C)SSC(C)CC` (configuration not stated), the Potency entry is “inactive”.

Consider `CCOCCOCCOC(C)=O`, for which the Potency result is “inactive”.

Turning to `CN(C)CCc1c[nH]c2ccc(CS(=O)(=O)N3CCCC3)cc12`, the Potency result is “inactive”.

On to `CC(C)(O)c1ccc(C(C)(C)O)cc1`, for which the Potency result was “inactive”.

`CCCCOCCCC`: the Potency result is “inactive”.

Take `C=CCOC(=O)CCCCCCCC`: the Potency result was “inactive”.

`CCCCCCC(=O)c1ccccc1`: the Potency entry was “inactive”.

Take `C/C(Cl)=C/CCl`: the Potency entry is “inactive”.

Take `CC(=O)OC1CCC(C(C)(C)C)CC1` (configuration not stated): the Potency entry is “inactive”.

With `CCOC(=O)c1ccc(N(C)C)cc1`, the Potency result is “inactive”.

On to `Cc1cc(C)c(C)c(C)c1`, for which the Potency entry was “inactive”.

Consider `C[C@@H]1CC[C@@]2(OC1)O[C@H]1C[C@H]3[C@@H]4CC[C@H]5C[C@@H](O)CC[C@]5(C)[C@H]4CC(=O)[C@]3(C)[C@H]1[C@@H]2C`, for which the Potency entry was “inactive”.

On to `CCCCCC(CC)OC(=O)CCCOc1ccc(Cl)cc1Cl` (configuration not stated), for which the Potency entry is “inactive”.

In the case of `COc1ccc2cc(CCC(C)=O)ccc2c1`, the Potency entry was “inactive”.

As to `CC(=O)Nc1ccc(S(=O)(=O)Nc2cc(C)on2)cc1`, the Potency entry was “inactive”.

Turning to `CCCCCCCCCCCCCCCCN(C)C`, the activity, negative = cytotoxicity was -9.33% [at 6.72 µM].

Regarding `C/C=C/C(=O)CCCC`, the Potency entry was “inactive”.

Consider `N=C(N)N1CCc2ccccc2C1`, for which the Potency result is “inactive”.

Turning to `CCN(CC)CC`, the Potency entry was “inactive”.

For the compound `Cc1ccc2cccnc2c1`, the Potency entry was “inactive”.

On to `C=CC(=O)OCCOCCOCC`, for which the Potency entry was “inactive”.

With `c1coc(Cn2cccc2)c1`, the Potency entry was “inactive”.

On to `Cc1nnc(C(=O)NC(C)(C)c2nc(C(=O)NCc3ccc(F)cc3)c(O)c(=O)n2C)o1`, for which the Potency entry is “inactive”.

As for `O=C(O)/C=C(\CC(=O)O)C(=O)O`, the Potency result was “inactive”.

As to `CC(C)(C)C(=O)NCCCC(=O)O`, the Potency entry was “inactive”.

Turning to `Cc1cc(N)no1`, the Potency entry was “inactive”.

Turning to `Cc1ccc(Br)cc1`, the Potency entry was “inactive”.

As to `COC(=O)N/N=C/c1c[n+]([O-])c2ccccc2[n+]1[O-]`, the Potency result was “inactive”.

Turning to `COc1cc(OC)cc(OC)c1`, the Potency result is “inactive”.

Take `Cc1ccc(O)c(C(=O)c2ccccc2)c1`: the Potency entry was “inactive”.

For the compound `CC(CN1CC(=O)NC(=O)C1)N1CC(=O)NC(=O)C1` (configuration not stated), the Potency result is “inactive”.

On to `Cc1ccc(NC(N)=O)cc1`, for which the Potency entry was “inactive”.
